Screening data (PubChem BioAssay)
Most compounds without a hit are left out; they make up all but 1.7% or so of the library.
PrP 5UTR inh = suppresses PrP 5' UTR mRNA reporter expression; cell-based PrP 5' UTR mRNA reporter, plate reader; inhibition, % (concentration not given with the values); 0.35% of 340,000 active; AID 488862; in the data active = inhibition above about 52%
BJeLR lethal = BJeLR cell viability loss; BJeLR (HRASV12) viability, CellTiter-Glo ATP luminescence, 48 h; inhibition, % (no concentration beside the values); 0.17% of 300,000 active; in the data active = inhibition above about 50%
SSB-PriA inh = K. pneumoniae PriA-SSBct interaction inhibition. AID 1272365. 0.6% of 430,000 active. AlphaScreen SSBct-PriA binding, biotinylated peptide. inhibition, % at 33 µM; in the data active = inhibition mostly above about 37%, no sharp cut-off; inactive = mostly below about 20%
PfHsp40 rescue = restores yeast growth despite PfHsp40 toxicity; growth rescue, % at 12.5 µM; 0.68% of 340,000 active; S. cerevisiae expressing PfHsp40, growth rescue, ATP luminescence; in the data active = growth rescue above about 28%, passing the limit was not always enough;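 also: yeast W303a lacking pdr1 and pdr3 grown in galactose medium; growth measured after three days at 30 °C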
PrPC surface inh = reduces human prion protein on the cell surface | P04156 | cell surface PrPC, TR-FRET read-out | inhibition, % at 13.8 µM | 0.43% of 370,000 active; in the data active = inhibition above about 24%
Yp Topo-I inh = blocks Yersinia pestis topoisomerase I activity. Y. pestis Topo-I cleavage product accumulation, plate reader. activity, % at 10 µM. 0.064% of 360,000 active. AID 504884; in the data active = activity above about 50%, passing the limit was not always enough
Numbers stand for hits; n = inactive; x = no result shown.

SMILES	PrP 5UTR inh	BJeLR lethal	SSB-PriA inh	PfHsp40 rescue	PrPC surface inh	Yp Topo-I inh
O=C(N/N=C/c1c(O)n(Cc2ccccc2)c(=O)c2ccccc12)c1cccnc1	n	n	x	431	n	n
O=C(Nc1scc(-c2ccccc2)c1C(=O)O)c1ccccc1F	n	n	n	n	n	n
Cn1cccc1C(O)CNC(=O)C1c2ccccc2Oc2ccccc21 (stereo not drawn)	x	x	n	x	x	x
O=C(CCCSc1ccc(NC(=O)c2cccs2)nn1)Nc1cccc(Cl)c1	x	x	n	x	x	x
Cc1nn(-c2ccccc2)c(C)c1N1CCN(C(=O)c2ccc3nsnc3c2)CC1	x	x	n	x	x	x
CC1CCc2c(C(=O)NCc3ccccn3)csc2C1 (stereo not drawn)	n	n	n	n	n	n
O=C(N/N=C1/CC2CCC1C2)c1cc2ccccc2cc1O (stereo not drawn)	n	n	x	33	n	n
O=C(NCCn1ncc2c(N3CCCC3)ncnc21)C(=O)c1c[nH]c2ccccc12	x	x	n	x	x	x
COc1ccccc1-c1csc(/C(C#N)=C2\C=CC=CN2C)n1	x	x	70.0	x	x	x
O=C(NCCn1cccc1)[C@H]1CCCN(c2cc(-n3cncn3)ncn2)C1	x	x	n	x	x	x
O=c1c(O)c(-c2ccccc2)oc2ccccc12	n	x	n	219	n	n
O=C(c1ccc(S(=O)(=O)N2CCCCCC2)cc1)N1CCC(CN2C(=O)c3cccc4cccc(c34)C2=O)CC1	n	n	n	43.6	n	n
F[B-](F)(F)c1cc2ccccc2s1	n	x	n	n	n	n
Cc1nc2nc(-c3ccc(F)cc3)cn2nc1C	n	n	n	n	n	n
O=C(Nc1ccc(Nc2ccccc2)cc1)c1ccc(Cl)c([N+](=O)[O-])c1	n	n	52.1	n	n	n
O=[N+]([O-])c1cc(O)c2ncccc2c1	x	n	83.6	x	n	x
O=S(=O)(NCCOc1ccc(F)cc1)c1ccc(Cl)s1	x	x	n	x	x	x
Cc1cc(C(=O)NN=Cc2cccc([N+](=O)[O-])c2)c(C)n1-c1ccccc1	x	x	n	x	x	x
CSc1ccccc1OCc1cc(C(=O)N2CCN(C)C(c3ccccc3)C2)no1 (stereo not drawn)	n	n	n	77.7	n	n
O=C1CS(=O)(=O)N(Cc2cccc(F)c2)c2ccc(Br)cc21	n	x	n	n	n	n
CC1CCc2sc(-c3n[nH]c(=S)o3)cc2C1 (stereo not drawn)	n	n	n	330	n	n
N#C/C(=C(/O)COc1ccccc1)c1nnc2n1CCCCC2	n	n	n	31	n	n
CN1CCN(C(=O)c2cc(COc3c(F)cccc3F)on2)CC1c1ccccc1 (stereo not drawn)	n	n	n	79.6	n	n
C=C1C(=O)[C@]23C[C@H]1CCC2[C@@]1(C)C(C[C@@H]3O)[C@](C)(C(=O)OC)CC[C@@H]1OC(C)=O (stereo partly drawn)	x	x	x	x	68.2	x
C/C(CC(=O)Nc1ccccn1)=N\NC(=O)c1ccccc1O	n	n	x	234	n	n
SMILES	PrP 5UTR inh	BJeLR lethal	SSB-PriA inh	PfHsp40 rescue	PrPC surface inh	Yp Topo-I inh
O=[N+]([O-])c1ccccc1/C=C\C=N\N1CCN(c2ccccc2)CC1	n	n	x	n	n	n
CC(=O)N(Cc1ccncc1)c1nc2c(C)cc(Cl)cc2s1	x	x	n	x	x	x
Cc1cc(C)n(-c2nc(CCNC(=O)c3ccc(=O)[nH]c3)cs2)n1	x	x	n	x	x	x
CSc1nc(N2CCCCC2)c2cnn(CCNC(=O)c3cc4ccccc4o3)c2n1	x	x	n	x	x	x
Cn1c(=O)[nH]c(=O)c2c1nc(N1CCNCC1)n2Cc1ccccc1Cl	n	n	n	n	n	n
COc1ccc(C(C(=O)NC2CCCC2)N(C(=O)c2ccoc2C)c2ccc(C)cc2)cc1 (stereo not drawn)	n	n	n	n	n	n
O=C1c2cc(Br)ccc2N(Cc2ccc(Br)cc2)S(=O)(=O)C1c1cc(Cl)c(Cl)cc1[N+](=O)[O-] (stereo not drawn)	n	x	n	143	x	n
NCCn1ncc2c(=O)n(Cc3ccc(Cl)cc3)cnc21	x	x	n	x	x	x
O=C(NCCc1ccc(N2CCCC2)cc1)C1CCCCC1	x	x	n	x	x	x
O=C(c1cc(-c2cccc(F)c2)n[nH]1)N1CC(=O)N(CCc2ccccc2)C(=O)C1	x	x	n	x	x	x
O=C(O)CS(=O)(=O)c1ccc(Cl)cc1	x	x	n	x	x	x
Cc1cc(C(=O)Nc2nnc(Cc3ccc(Cl)s3)o2)on1	x	x	n	x	x	x
CSc1cccc(C(=O)N(CCn2cccn2)c2nc3c(Cl)cccc3s2)c1	x	x	n	x	x	x
COc1ccc(C(=O)N/N=C(\C)c2ccccn2)cc1OC	n	74	x	n	n	n
Cc1ccc(C)c(-c2cc(C(=O)NNC(=S)NCC(C)C)c3ccccc3n2)c1	n	n	n	82.4	n	n
Oc1ccc(C=NC2CCCCC2)c(O)c1	n	n	n	35	n	n
